# FGF22 binding: FGF22 (human) thermal shift binding. Q9HCT0. activity (Tm shift, normalised), % at 9.99 µM. hit rate 1.5% among 340,000. recombinant FGF22 thermal shift, SYPRO orange fluorescence; percent of sucrose octasulfate shift, DMSO zero;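 active means mean Tm shift, scaled 0 neutral to 100 positive control, at about 1.3% or above, every replicate too, limit read from the data; inconclusive means no clear call, values can overlap the other calls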
# RAD52 anneal inh: blocks human RAD52 DNA annealing | P43351 | recombinant RAD52 DNA annealing, FRET fluorescence | hit rate 0.46% among 360,000 | inhibition, % at 18.7 µM | AID 651710;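 active means every replicate showing at least 50% inhibition; inconclusive means mean inhibition at least 50% but not in every replicate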
# DENV2 CPE: protects cells from dengue virus 2 cytopathic effect. DENV2-infected cells, cytopathic effect rescue, plate reader. CPE inhibition, % at 9.99 µM. hit rate 1.7% among 350,000; in the data active means CPE inhibition above about 20%, passing the limit was not always enough; inconclusive means no clear call, values can overlap the other calls; tested in BHK-21 cells
# ERAP1 HTS inh: ERAP1 (human) enzyme inhibition; recombinant ERAP1, Leu-AMC fluorescence, 60 min; hit rate 0.15% among 340,000; inhibition, % at 10.7 µM;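 active means mean replicate inhibition of at least 30%, or all replicates individually reaching that 30% level; inactive means mean below 30% and not every replicate reaching it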
# AF4-AF9 inh: MLL-AF4/AF9 protein interaction inhibition; AlphaScreen, biotin-AF4 peptide binding to FLAG-AF9; inhibition, % at 10 µM; hit rate 0.47% among 350,000; AID 651704;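 active means every replicate reaching a set inhibition limit, whatever the replicate mean, cut at about 25% in these data; inconclusive means mean inhibition reaches that limit but some replicates miss it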
# Target sequence (P42568 whole entry, looked up): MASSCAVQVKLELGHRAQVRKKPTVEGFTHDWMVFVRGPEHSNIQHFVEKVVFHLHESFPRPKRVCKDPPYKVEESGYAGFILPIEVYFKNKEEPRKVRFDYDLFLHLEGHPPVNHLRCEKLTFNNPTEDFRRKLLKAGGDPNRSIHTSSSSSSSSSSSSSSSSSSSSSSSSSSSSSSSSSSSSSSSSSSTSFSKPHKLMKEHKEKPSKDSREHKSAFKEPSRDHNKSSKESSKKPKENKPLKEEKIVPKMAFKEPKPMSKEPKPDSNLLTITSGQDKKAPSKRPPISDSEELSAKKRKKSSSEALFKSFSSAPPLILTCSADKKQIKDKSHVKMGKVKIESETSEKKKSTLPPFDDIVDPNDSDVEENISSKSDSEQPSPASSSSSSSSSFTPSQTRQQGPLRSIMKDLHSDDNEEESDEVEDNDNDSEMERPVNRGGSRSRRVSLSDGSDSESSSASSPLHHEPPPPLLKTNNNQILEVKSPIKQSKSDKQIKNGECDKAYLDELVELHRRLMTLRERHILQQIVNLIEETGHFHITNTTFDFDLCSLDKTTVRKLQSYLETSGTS
# A number is an active result; - = inactive; ? = inconclusive; . = no result shown; ! = a repeat was not active. Shown are actives, neighbours in structure and some others; about 4% of the full set was active somewhere.
SMILES,FGF22 binding,RAD52 anneal inh,DENV2 CPE,ERAP1 HTS inh,AF4-AF9 inh
CO[C@H]1CN(C)C(=O)c2ccc(NC(=O)Nc3cc(Cl)cc(Cl)c3)cc2OC[C@@H](C)NC[C@@H]1C,-,52,-,-,-
CCOCCn1c(N2CCN(c3ccccc3)CC2)nc2c1c(=O)[nH]c(=O)n2C,43,-,-,-,-
O=C(O)C1C(c2ccccc2)=C1c1ccc(Br)cc1 (centres undefined),43.1,-,-,-,-
CC(C)NC(=O)Nc1cccc2c1O[C@@H](CN(C)Cc1ccc(C(=O)Nc3ccccc3N)cc1)[C@@H](C)CN([C@@H](C)CO)C2=O,-,-,-,-,-
Nc1ccc(NC2C[C@@H](C(=O)O)NC2=O)cc1 (some centres undefined),43,-,-,-,-
CS(=O)(=O)NCCOc1ccc(S(=O)(=O)NCCOc2ccccc2)cc1,-,-,?,-,-
CO[C@H]1CN(C)C(=O)c2ccc(NS(=O)(=O)c3ccc(Oc4ccccc4)cc3)cc2OC[C@H](C)NC[C@H]1C,-,-,22,-,-
COCC(=O)Nc1ccc2c(c1)OC[C@@H](C)NC[C@H](C)[C@H](OC)CN(C)C2=O,-,-,30.0,-,-
COc1cc(/C=C2\C(=N)N3N=C(S(C)(=O)=O)SC3=NC2=O)cc(OC)c1OCCOc1ccc(C)cc1,1.7,-,-,-,-
C[C@@H]1CCCCO[C@H](CN(C)S(=O)(=O)c2ccc(Cl)cc2)[C@H](C)CN([C@@H](C)CO)C(=O)c2cc(NC(=O)c3ccncc3)ccc2O1,-,-,-,-,-
Cc1cc(N2CCN(C)CC2)nc2ccc(NC(=S)NC3CC3)cc12,-,-,-,.,-
CCNC(=O)C[C@H]1CC[C@@H]2[C@H](COC[C@@H](O)CN2Cc2ccc(Cl)c(Cl)c2)O1,-,-,-,-,-
C[C@@H]1CN([C@H](C)CO)C(=O)c2cccc(NC(=O)C3CCOCC3)c2O[C@H]1CN(C)Cc1ccc(C(F)(F)F)cc1,-,-,?,-,-
CCCCCC[N+](C)(C)CCSSCC[N+](C)(C)CCCCCC,-,-,-,.,-
COc1ccc(S(=O)(=O)N(C)C[C@H]2Oc3ccc(NC(=O)C4CCCCC4)cc3CC(=O)N([C@H](C)CO)C[C@@H]2C)cc1,-,-,-,-,-
O=[N+]([O-])c1ccccc1S(=O)(=O)Nc1cccc(-c2ccc3nncn3n2)c1,-,-,65,-,-
C[C@H]1CCCCO[C@@H](CN(C)C(=O)c2ccccc2)[C@@H](C)CN([C@@H](C)CO)C(=O)c2cc(NC(=O)Nc3ccc(F)cc3)ccc2O1,-,-,22.4,-,-
COC1=CC(=O)OC(c2cccc(OC)c2)C1 (centres undefined),-,-,-,-,.
CC(C)(C)N1CC23CCC(C[C@@H]2C1=O)O3 (some centres undefined),-,-,39,-,-
Cc1noc(C)c1NC(=O)N(C)C[C@@H]1Oc2ccc(NC(=O)C3CC3)cc2C(=O)N([C@@H](C)CO)C[C@H]1C,-,-,-,-,-
O=C(CCN1CCCCC1)NCC[C@@H]1CC[C@H](NC(=O)c2ccc(F)cc2)[C@@H](CO)O1,-,-,-,-,-
CCOc1ccc(/C=N/NC(=O)c2ccc(F)cc2)cc1CN1CC2CC(C1)c1cccc(=O)n1C2 (centres undefined),-,-,20.3,-,.
C/C=C/c1ccc2c(c1)O[C@H](CN(C)C(=O)CN1CCOCC1)[C@H](C)CN([C@H](C)CO)S2(=O)=O,-,-,-,-,-
C[C@@H]1CN([C@@H](C)CO)C(=O)c2cc(NC(=O)CCC(F)(F)F)ccc2O[C@@H](C)CCCCO[C@@H]1CN(C)C(=O)Nc1ccc2c(c1)OCO2,-,-,-,-,-
CCNC(=O)C[C@H]1CC[C@@H]2[C@H](COc3ccc(NC(=O)Nc4c(C)noc4C)cc3C(=O)N2C)O1,-,-,-,-,-
SMILES,FGF22 binding,RAD52 anneal inh,DENV2 CPE,ERAP1 HTS inh,AF4-AF9 inh
CC(C)NC(=O)N(C)C[C@H]1Oc2ncc(-c3ccc(C(=O)N(C)C)cc3)cc2C(=O)N([C@@H](C)CO)C[C@H]1C,-,-,-,-,-
COc1ccc(S(=O)(=O)N[C@@H]2C=C[C@@H](CC(=O)NCCc3ccccc3)O[C@H]2CO)cc1,-,-,-,-,-
C[C@@H]1CCCCO[C@@H](CN(C)S(=O)(=O)c2ccc(Cl)cc2)[C@H](C)CN([C@@H](C)CO)C(=O)c2cc(NC(=O)Nc3ccc(C(F)(F)F)cc3)ccc2O1,-,.,35.5,.,.
Cc1noc(C)c1NC(=O)Nc1ccc2c(c1)C(=O)N([C@H](C)CO)C[C@@H](C)[C@H](CN(C)C(=O)NC1CCCCC1)OCCCC[C@@H](C)O2,-,-,-,-,-
N#Cc1cncc(C#Cc2ccccc2)c1,-,-,-,-,-
CCCCc1c(-c2cccc(Br)c2)ncn1CCc1ccccc1OC,35,-,-,-,-
COCC1COS(=O)(=O)NC1(C)C (centres undefined),-,-,20.3,-,-
COc1ccccc1C(=O)Nc1ccc(-c2nnn(CC(=O)N3CCOCC3)n2)cc1,44,-,-,-,-
COc1ccc(S(=O)(=O)Nc2cccc3c2O[C@H](CN(C)C(=O)Nc2ccc(F)cc2)[C@H](C)CN([C@@H](C)CO)C3=O)cc1,-,-,-,-,-
CCCCCCC12Cc3cc(OC)c(OC)cc3C(O1)c1c(cc(C)oc1=O)O2 (centres undefined),-,-,-,-,-
O=C(C[C@@H]1CC[C@@H](NC(=O)Nc2ccccc2F)[C@@H](CO)O1)NCc1ccc(Cl)cc1,-,-,-,-,-
CCNC(=O)C[C@H]1CC[C@@H]2[C@H](COC[C@@H](O)CN2C(=O)Nc2ccc(Cl)c(Cl)c2)O1,-,-,-,-,-
COc1ccc2c3c([nH]c2c1)[C@H](CO)N(C(=O)c1ccc(F)cc1)CC31CCN(C)CC1,-,-,-,-,-
O=C(CSc1nc(=O)n2ccccc2n1)N1CCCc2ccccc21,-,-,67.6,-,-
Fc1cccc(CN2C[C@@H]3N[C@H](C2)C3c2ccc(-c3ccccc3)cc2)c1 (some centres undefined),.,84.4!,-,-,-
Cc1noc(C)c1NC(=O)Nc1ccc2c(c1)C(=O)N([C@@H](C)CO)C[C@@H](C)[C@@H](CN(C)S(=O)(=O)c1ccccc1)OCCCC[C@@H](C)O2,.,-,-,-,-
O=C(Nc1ccc(Cl)c(Cl)c1)N[C@@H]1CC[C@@H](CCNC(=O)c2ccc(F)cc2)O[C@@H]1CO,-,-,-,-,-
C[C@@H]1CN([C@@H](C)CO)C(=O)c2cccc(NC(=O)Nc3ccccc3)c2O[C@H]1CN(C)S(=O)(=O)c1ccccc1,-,-,40,-,-
CC(=O)CC[N+](C)(C)C,-,-,-,37,-

# Bioassay records deposited in PubChem by Broad Institute.
